# Laboratory results taken from the supplement of paper PMC8728848.
# This is one part of a sample in which the strongest signals are shown more often than they occur.
# Key:
# Experiment in all cases: glycan array binding signal (z-score within array); higher = stronger binding
# Settings in all cases: glycan notation: IUPAC condensed, linker removed
# [1] = molecular target: GalNAc(b1-4)GlcNAc(b1-2)Man(a1-3)[GalNAc(b1-4)GlcNAc(b1-2)Man(a1-6)]Man(b1-4)GlcNAc(b1-4)GlcNAc
# Method in brief: (§1)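 Arrays were curated from the Consortium for Functional Glycomics database, 3228 in total, and kept only where the protein sequence was available. Binding is expressed as a within-array Z-score. This score was averaged across arrays of the same protein sequence at different concentrations or buffers and across linkers, and negative values can be read as non-binding.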
# [2] = molecular target: GlcNAc(b1-2)Man(a1-3)[GlcNAc(b1-4)][GlcNAc(b1-2)Man(a1-6)]Man(b1-4)GlcNAc(b1-4)GlcNAc
# Method in brief: as §1
# [3] = molecular target: GlcNAc(b1-3)Gal(b1-4)Glc
# Method in brief: as §1
# [4] = molecular target: GlcNAc(b1-3)Gal(b1-4)GlcNAc
# Method in brief: as §1
# [5] = molecular target: GlcNAc(b1-3)Gal(b1-4)GlcNAc(b1-2)Man(a1-3)[GlcNAc(b1-3)Gal(b1-4)GlcNAc(b1-2)Man(a1-6)]Man(b1-4)GlcNAc(b1-4)GlcNAc
# Method in brief: as §1
# [6] = molecular target: GlcNAc(b1-3)Gal(b1-4)GlcNAc(b1-3)Gal(b1-4)GlcNAc(b1-2)Man(a1-3)[GlcNAc(b1-3)Gal(b1-4)GlcNAc(b1-3)Gal(b1-4)GlcNAc(b1-2)Man(a1-6)]Man(b1-4)GlcNAc(b1-4)GlcNAc
# Method in brief: as §1
# [7] = molecular target: GlcNAc(b1-3)Gal(b1-4)GlcNAc(b1-6)[GlcNAc(b1-3)Gal(b1-3)]GalNAc
# Method in brief: as §1
# [8] = molecular target: Man(a1-2)Man(a1-3)[Man(a1-2)Man(a1-6)]Man(a1-6)[Man(a1-2)Man(a1-2)Man(a1-3)]Man
# Method in brief: as §1
# [9] = molecular target: Man(a1-3)[Man(a1-6)]Man(b1-4)GlcNAc(b1-4)[Fuc(a1-6)]GlcNAc
# Method in brief: as §1
# [10] = molecular target: Neu5Ac(a2-3)Gal(b1-3)GlcNAc(b1-2)[Neu5Ac(a2-3)Gal(b1-3)GlcNAc(b1-4)]Man(a1-6)[Neu5Ac(a2-3)Gal(b1-3)GlcNAc(b1-2)Man(a1-3)]Man(b1-4)GlcNAc(b1-4)GlcNAc
# Method in brief: as §1
# [11] = molecular target: Neu5Ac(a2-3)Gal(b1-4)GlcNAc(b1-2)Man
# Method in brief: as §1
# [12] = molecular target: Neu5Ac(a2-3)Gal(b1-4)GlcNAc(b1-3)Gal(b1-4)GlcNAc(b1-2)Man(a1-3)[Neu5Ac(a2-3)Gal(b1-4)GlcNAc(b1-3)Gal(b1-4)GlcNAc(b1-2)Man(a1-6)]Man(b1-4)GlcNAc(b1-4)GlcNAc
# Method in brief: as §1
# [13] = molecular target: Neu5Ac(a2-3)Gal(b1-4)GlcNAc(b1-3)Gal(b1-4)GlcNAc(b1-3)[Neu5Ac(a2-3)Gal(b1-4)GlcNAc(b1-3)Gal(b1-4)GlcNAc(b1-6)]GalNAc
# Method in brief: as §1
# [14] = molecular target: Neu5Ac(a2-3)Gal(b1-4)[Fuc(a1-3)]GlcNAc(b1-2)Man
# Method in brief: as §1
# [15] = molecular target: Neu5Ac(a2-6)Gal(b1-4)GlcNAc(b1-2)Man(a1-3)[GlcNAc(b1-2)Man(a1-6)]Man(b1-4)GlcNAc(b1-4)GlcNAc
# Method in brief: as §1
# [16] = molecular target: Neu5Ac(a2-6)Gal(b1-4)GlcNAc(b1-2)Man(a1-6)Man(b1-4)GlcNAc(b1-4)GlcNAc
# Method in brief: as §1
# [17] = molecular target: Neu5Ac(a2-6)Gal(b1-4)GlcNAc(b1-3)Gal(b1-4)GlcNAc(b1-2)Man(a1-3)[Neu5Ac(a2-6)Gal(b1-4)GlcNAc(b1-3)Gal(b1-4)GlcNAc(b1-2)Man(a1-6)]GalNAc
# Method in brief: as §1
# [18] = molecular target: Neu5Ac(a2-6)Gal(b1-4)GlcNAc(b1-3)Gal(b1-4)GlcNAc(b1-3)[Neu5Ac(a2-6)Gal(b1-4)GlcNAc(b1-3)Gal(b1-4)GlcNAc(b1-6)]GalNAc
# Method in brief: as §1
# [19] = molecular target: Neu5Ac(a2-6)Gal(b1-4)GlcNAc(b1-3)Gal(b1-4)[Fuc(a1-3)]GlcNAc(b1-3)Gal(b1-4)[Fuc(a1-3)]GlcNAc
# Method in brief: as §1
# [20] = molecular target: Neu5Ac(a2-6)GalNAc
# Method in brief: as §1
# [21] = molecular target: Neu5Ac(a2-6)GalNAc(b1-4)GlcNAc6S
# Method in brief: as §1
# [22] = molecular target: Neu5Ac(a2-8)Neu5Ac(a2-3)Gal(b1-4)Glc
# Method in brief: as §1
# [23] = molecular target: Neu5Ac(a2-8)Neu5Ac(a2-8)Neu5Ac(a2-8)Neu5Ac(a2-3)[GalNAc(b1-4)]Gal(b1-4)Glc
# Method in brief: as §1
# [24] = molecular target: Neu5Ac(b2-6)GalNAc
# Method in brief: as §1
# [25] = molecular target: Neu5Ac9Ac(a2-3)Gal(b1-3)GlcNAc
# Method in brief: as §1
# [26] = molecular target: Neu5Gc(a2-6)Gal(b1-4)GlcNAc
# Method in brief: as §1
# [27] = molecular target: Neu5Gc(a2-6)GalNAc
# Method in brief: as §1
# [28] = molecular target: Neu5Gc(a2-8)Neu5Gc(a2-3)Gal(b1-4)GlcNAc
# Method in brief: as §1
binder,measurement,setting,value
Aap lectin (Staphylococcus epidermidis) (protein) VNLNYSSPFMSLLSMPADSSSNNTKNTIDIPPTTVKGRDNYDFYGRVDIESNPTDLNATNLTRYNYGQPPGTTTAGAVQFKNQVSFDKDFDFNIRVANNRQSNTTGADGWGFMFSKKDGDDFLKNGGILREKGTPSAAGFRIDTGYYNNDPLDKIQKQAGQGYRGYGTFVKNDSQGNTSKVGSGTPSTDFLNYADNTTNDLDGKFHGQKLNNVNLKYNASNQTFTATYAGKTWTATLSELGLSPTDSYNFLVTSS,glycan array binding signal (z-score),[1],3.29
same,glycan array binding signal (z-score),[2],-0.698
same,glycan array binding signal (z-score),[3],0.941
same,glycan array binding signal (z-score),[4],-0.278
same,glycan array binding signal (z-score),[5],0.543
same,glycan array binding signal (z-score),[6],3.83
same,glycan array binding signal (z-score),[7],-0.968
same,glycan array binding signal (z-score),[8],-0.858
same,glycan array binding signal (z-score),[9],-0.887
same,glycan array binding signal (z-score),[10],-0.885
same,glycan array binding signal (z-score),[11],-0.335
same,glycan array binding signal (z-score),[12],-0.87
same,glycan array binding signal (z-score),[13],-0.88
same,glycan array binding signal (z-score),[14],-0.708
same,glycan array binding signal (z-score),[15],-0.88
same,glycan array binding signal (z-score),[16],-0.806
same,glycan array binding signal (z-score),[17],-0.905
same,glycan array binding signal (z-score),[18],2.93
same,glycan array binding signal (z-score),[19],-0.333
same,glycan array binding signal (z-score),[20],-0.816
same,glycan array binding signal (z-score),[21],-1.16
same,glycan array binding signal (z-score),[22],-0.83
same,glycan array binding signal (z-score),[23],-0.444
same,glycan array binding signal (z-score),[24],-0.527
same,glycan array binding signal (z-score),[25],0.704
same,glycan array binding signal (z-score),[26],-0.275
same,glycan array binding signal (z-score),[27],-0.523
same,glycan array binding signal (z-score),[28],1.51
